Screening results as filed in PubChem BioAssay.
PLK1 PBD inh: inhibitors of human PLK1 polo-box domain binding; P53350; Plk1 PBD binding of FITC phosphopeptide, fluorescence polarization; Potency, µM, for the others: max response, negative = inhibition, usual class: inhibitors; actives 2.8% (n = 360,000); AID 720504; also: series mostly up to about 57 µM; nearly all actives have a fitted effect of over 65% in size
Target sequence (P53350 whole entry, looked up, the tested form may be a part): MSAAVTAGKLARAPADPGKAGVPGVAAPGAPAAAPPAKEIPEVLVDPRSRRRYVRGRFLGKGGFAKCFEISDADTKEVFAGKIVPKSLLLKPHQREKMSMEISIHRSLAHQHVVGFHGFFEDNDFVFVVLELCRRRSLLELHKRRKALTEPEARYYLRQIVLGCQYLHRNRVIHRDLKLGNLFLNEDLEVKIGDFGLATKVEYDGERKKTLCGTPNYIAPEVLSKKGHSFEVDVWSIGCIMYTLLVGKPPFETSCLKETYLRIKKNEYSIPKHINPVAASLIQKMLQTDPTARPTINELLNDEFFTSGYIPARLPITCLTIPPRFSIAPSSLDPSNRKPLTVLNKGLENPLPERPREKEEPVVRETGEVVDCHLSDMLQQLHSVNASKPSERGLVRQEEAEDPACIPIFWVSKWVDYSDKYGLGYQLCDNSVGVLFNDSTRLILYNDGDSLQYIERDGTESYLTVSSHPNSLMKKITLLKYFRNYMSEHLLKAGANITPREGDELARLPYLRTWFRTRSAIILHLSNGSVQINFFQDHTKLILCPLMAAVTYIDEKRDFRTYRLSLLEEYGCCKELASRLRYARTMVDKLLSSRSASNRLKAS
VDR inh: blocks the human vitamin D receptor; P11473; VDR-SRC2-3 peptide fluorescence polarization, 2 h; Potency, µM, without a hit: max response, negative = inhibition, hits mostly inhibitors; actives 0.93% (n = 400,000); AID 504847
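Inhibition of the VDR/SRC2-3 peptide interaction is quantified by fluorescence polarization. Compounds (23 nl, pintool) incubate with the reagents for 2 hours at ambient room temperature.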
TDP1 inh: TDP1 (human) enzyme inhibition; AID 485290; Q9NUW8; recombinant TDP1, AlphaScreen DNA substrate cleavage; Potency, µM (top dose mostly 130 µM), for inactives: at the top dose activity change, negative = inhibition, hits mostly inhibitors; actives 0.28% (n = 350,000); also: nearly all actives have a fitted effect of over 40% in size
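Here, a 5' biotin and 3' phosphotyrosine-FITC DNA oligonucleotide reports Tdp1 activity: intact substrate bridges AlphaScreen beads, while cleavage leaves a 3' phosphate and drops signal. All incubations at room temperature.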
GCN5L2 inh: GCN5L2 (KAT2A) acetyltransferase inhibition; actives 0.21% (n = 390,000); AID 504327; GCN5L2 HAT assay, ThioGlo1 CoA-SH fluorescence; Potency, µM (highest dose often 58.9 µM), without a hit: at the top dose activity change, negative = inhibition, hits mostly inhibitors
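ThioGlo1-coupled HAT assay: 20nM GCN5L2, 70uM acetyl-CoA, 75uM H3(1-25) peptide, pH 7.5. Fluorescence read at 340/540nm at start and after 20 min at room temperature.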
TDP1 cell CPT: DT40-hTDP1 cell growth loss with CPT; chicken DT40 Tdp1-/-;hTDP1 cells + 20 nM CPT, ATP luminescence, 48 h; actives 12% (n = 420,000); AID 686979; Potency, µM (doses to about 46.2 µM), for inactives: at the top dose activity change, negative = growth inhibition, hits mostly inhibitors; also: nearly all actives have a fitted effect of over 55% in size
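Chicken DT40 Tdp1-/- cells stably complemented with human TDP1 were seeded at 400 cells/well in medium containing 20 nM camptothecin, exposed to pin-transferred compounds, and grown at 37 °C for at least 48 hr. Viability was read as ATP luminescence.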
DT40 TDP1 no CPT: qHTS for Inhibitors of human tyrosyl-DNA phosphodiesterase 1 (TDP1): qHTS in cells in absence of CPT | actives 15% (n = 420,000) | Potency, µM (titrated, usually from 46.2 µM), without a hit: at the top dose activity change, negative = growth inhibition, hits mostly inhibitors | AID 686978, 2013 | DT40 Tdp1-/- hTDP1 cells, no CPT, ATP luminescence, 48 h; also: nearly all actives have a fitted effect of over 55% in size
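DT40 Tdp1-/-;hTDP1 cells, no CPT (DMSO vehicle only), 400 cells/well; compounds pin-transferred; ≥48 hr, 37 °C; CellTiter-Glo 30 min RT dark, luminescence read.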
* = called active by the depositor; ? = inconclusive; / = no result given; [ ] = another dose, or the depositor's remark. Hits are enriched below; roughly 18% of the tested compounds scored in any of these assays. Calls follow the shape of the dose curve; as a rule, active = well fitted curve in the direction sought with a large enough effect; inconclusive = small, poorly fitted or top-dose-only effect, or another doubt; inactive = no such curve, though single readings can be large; an effect the other way counts as inactive or inconclusive. % is scaled to controls: 0 for no effect and ±100 for the full control effect; potency is read from the fitted curve at half-maximal effect.

SMILES | PLK1 PBD inh | VDR inh | TDP1 inh | GCN5L2 inh | TDP1 cell CPT | DT40 TDP1 no CPT
CCCNC(=O)C1(CC2CC(c3ccccc3)=NO2)CCN(C(=O)OC(C)(C)C)CC1 (configuration not stated) | 0% | -6% | / | / | ? | ?
CCOC(=O)N/N=C/c1ccc(N(CC)CC)cc1O | 2% | 12% | 8% | -6% | 8.2µM* | 5.8µM*
COc1cccc(N(C(=O)c2snc(C(N)=O)c2N)C(C(=O)NCC2CCCO2)c2cccs2)c1 (configuration not stated) | -11% | 11% | 9% | -5% | ? | 16µM*
COc1ccc(C(=O)CC(=O)c2ccccc2O)cc1OC | -5% | -2% | 0% | -3% | ? | ?
Cc1ccc(-c2nnc3sc(C4COc5ccccc5O4)nn23)cc1 (configuration not stated) | -10% | 2% | 0% | -3% | ? | 23µM*
CCc1ccc(S(=O)(=O)N2CCN(C(=O)c3cccnc3)CC2)cc1 | -6% | 3% | / | -5% | -1% | 12%
CN(C(=O)C1CCN(S(=O)(=O)c2cccs2)CC1)c1ccccc1 | -4% | 0% | 2% | -15% | ? | 16µM*
O=C(O)C1C(c2ccccc2)c2ccccc2C(O)C1CO (configuration not stated) | -6% | 5% | / | / | -4% | ?
CCCCNC(=O)N1CCN(Cc2cccc(F)c2)CC1 | -8% | -4% | 5% | -1% | 5% | 3%
CCCCN(CCO)c1ncnc2sc(-c3ccccc3)cc12 | -18% | 10% | / | -7% | ? | 16µM*
COc1ccc(NC(=O)CSc2nc(-c3cccs3)cc(C(F)(F)F)n2)cc1OC | / | 5% | 4% | -3% | 4.6µM* | 2.3µM*
O=C(CN1CCOCC1)N1c2ccccc2Sc2ccccc21 | 1% | 11% | / | 0% | -3% | 15%
CN=c1scc(-c2ccc(F)cc2)n1/N=C/c1ccc(O)c(O)c1 | -7% | -4% | 11% | -16% | 1.2µM* | 0.82µM*
CN(C)S(=O)(=O)c1ccc2c(c1)Cc1cc(S(=O)(=O)N(C)C)ccc1-2 | ? | -10% | / | -16% | 16% | -9%
Cn1c(=O)c2c(SCC(=O)Nc3nccs3)nc(C3CC3)nc2n(C)c1=O | -9% | 18% | 1% | -3% | 23µM* | 18µM*
O=C(NC(Cc1ccccc1)C(=O)O)/C(=C/c1ccc([N+](=O)[O-])cc1)NC(=O)c1ccco1 (configuration not stated) | -1% | 12% | 0% | -10% | 1% | 9%
O=C1N(c2ccccc2C(F)(F)F)O[C@@]1(c1ccccc1)C1CCCCC1 | -12% | -1% | -15% | -10% | 13µM* | ?
COc1ccc(-c2ccc(=N)n(CCCC(=O)O)n2)cc1 | / | 23% | 9% | -12% | -6% | 0%
COCCNc1ncnc2c1c(-c1ccccc1)cn2-c1cccc(Cl)c1 | / | 0% | 7% | -3% | ? | ?
COc1cc(S(=O)(=O)NCc2ccncc2)c(OC)cc1Br | 4% | -18% | 4% | -3% | ? | 13µM*
